Measurements: ChEMBL document CHEMBL2218924, “A broad activity screen in support of a chemogenomic map for kinase signalling research and drug discovery” (Biochem J, 2013)

What was measured:
[1] = target: T1, Ephrin type-B receptor 1 (Homo sapiens) (UniProt P54762); details: at 10 µM
T1 sequence (whole entry): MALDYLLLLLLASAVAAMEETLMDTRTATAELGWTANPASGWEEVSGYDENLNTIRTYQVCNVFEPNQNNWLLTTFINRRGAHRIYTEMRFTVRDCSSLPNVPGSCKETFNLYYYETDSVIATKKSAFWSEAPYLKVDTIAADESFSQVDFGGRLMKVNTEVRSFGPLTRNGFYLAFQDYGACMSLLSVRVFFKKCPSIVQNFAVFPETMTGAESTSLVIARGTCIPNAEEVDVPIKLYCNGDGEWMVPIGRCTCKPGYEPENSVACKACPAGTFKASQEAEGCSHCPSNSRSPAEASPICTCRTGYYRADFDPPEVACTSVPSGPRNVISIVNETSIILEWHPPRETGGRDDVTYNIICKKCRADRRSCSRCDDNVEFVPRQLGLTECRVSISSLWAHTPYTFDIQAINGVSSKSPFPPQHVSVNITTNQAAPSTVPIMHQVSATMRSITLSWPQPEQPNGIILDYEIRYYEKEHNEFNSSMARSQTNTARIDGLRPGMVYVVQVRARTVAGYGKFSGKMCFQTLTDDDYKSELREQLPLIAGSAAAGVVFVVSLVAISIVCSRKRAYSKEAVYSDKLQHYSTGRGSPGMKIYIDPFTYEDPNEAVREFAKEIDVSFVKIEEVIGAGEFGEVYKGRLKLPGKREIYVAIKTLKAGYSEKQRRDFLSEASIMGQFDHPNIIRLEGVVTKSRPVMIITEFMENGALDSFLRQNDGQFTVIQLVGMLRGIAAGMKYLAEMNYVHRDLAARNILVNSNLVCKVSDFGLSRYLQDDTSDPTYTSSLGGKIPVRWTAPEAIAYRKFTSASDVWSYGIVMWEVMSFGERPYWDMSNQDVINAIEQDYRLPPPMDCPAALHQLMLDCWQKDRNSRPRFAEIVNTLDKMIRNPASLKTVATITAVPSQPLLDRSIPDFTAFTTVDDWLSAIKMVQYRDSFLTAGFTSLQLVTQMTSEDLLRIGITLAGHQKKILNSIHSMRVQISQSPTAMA

[2] = target: T2, Ephrin type-B receptor 2 (Homo sapiens) (UniProt P29323); details: at 1 µM
T2 sequence (whole entry): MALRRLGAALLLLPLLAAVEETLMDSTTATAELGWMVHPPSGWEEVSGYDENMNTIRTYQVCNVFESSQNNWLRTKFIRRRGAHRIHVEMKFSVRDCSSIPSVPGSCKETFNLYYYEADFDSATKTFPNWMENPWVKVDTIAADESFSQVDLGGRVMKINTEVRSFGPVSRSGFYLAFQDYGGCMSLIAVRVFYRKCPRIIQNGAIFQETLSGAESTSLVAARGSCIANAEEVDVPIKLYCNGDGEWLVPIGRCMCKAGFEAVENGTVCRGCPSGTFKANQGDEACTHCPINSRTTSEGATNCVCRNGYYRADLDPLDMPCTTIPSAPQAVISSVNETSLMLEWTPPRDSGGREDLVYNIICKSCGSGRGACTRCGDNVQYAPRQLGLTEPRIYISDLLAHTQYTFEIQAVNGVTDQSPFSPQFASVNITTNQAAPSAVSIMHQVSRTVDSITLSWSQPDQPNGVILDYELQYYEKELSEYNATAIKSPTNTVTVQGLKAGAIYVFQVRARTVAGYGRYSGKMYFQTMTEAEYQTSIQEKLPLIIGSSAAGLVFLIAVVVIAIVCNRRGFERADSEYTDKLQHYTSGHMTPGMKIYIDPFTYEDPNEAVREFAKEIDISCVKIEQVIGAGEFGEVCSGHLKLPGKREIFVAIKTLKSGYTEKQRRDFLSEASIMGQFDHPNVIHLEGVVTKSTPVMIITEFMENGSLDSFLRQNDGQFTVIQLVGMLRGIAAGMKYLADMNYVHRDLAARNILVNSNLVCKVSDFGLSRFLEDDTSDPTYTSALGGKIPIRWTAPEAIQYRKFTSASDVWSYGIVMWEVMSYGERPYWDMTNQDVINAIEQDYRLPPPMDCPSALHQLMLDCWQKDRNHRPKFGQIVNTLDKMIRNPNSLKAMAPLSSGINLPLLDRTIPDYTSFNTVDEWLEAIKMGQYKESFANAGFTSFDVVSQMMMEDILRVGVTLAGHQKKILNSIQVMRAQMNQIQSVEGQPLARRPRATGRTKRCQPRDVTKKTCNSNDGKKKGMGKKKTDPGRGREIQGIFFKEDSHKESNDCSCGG

[3] = target: T2, Ephrin type-B receptor 2 (Homo sapiens); details: at 10 µM
[4] = target: T3, Ephrin type-B receptor 3 (Homo sapiens) (UniProt P54753); details: at 1 µM
T3 sequence (whole entry): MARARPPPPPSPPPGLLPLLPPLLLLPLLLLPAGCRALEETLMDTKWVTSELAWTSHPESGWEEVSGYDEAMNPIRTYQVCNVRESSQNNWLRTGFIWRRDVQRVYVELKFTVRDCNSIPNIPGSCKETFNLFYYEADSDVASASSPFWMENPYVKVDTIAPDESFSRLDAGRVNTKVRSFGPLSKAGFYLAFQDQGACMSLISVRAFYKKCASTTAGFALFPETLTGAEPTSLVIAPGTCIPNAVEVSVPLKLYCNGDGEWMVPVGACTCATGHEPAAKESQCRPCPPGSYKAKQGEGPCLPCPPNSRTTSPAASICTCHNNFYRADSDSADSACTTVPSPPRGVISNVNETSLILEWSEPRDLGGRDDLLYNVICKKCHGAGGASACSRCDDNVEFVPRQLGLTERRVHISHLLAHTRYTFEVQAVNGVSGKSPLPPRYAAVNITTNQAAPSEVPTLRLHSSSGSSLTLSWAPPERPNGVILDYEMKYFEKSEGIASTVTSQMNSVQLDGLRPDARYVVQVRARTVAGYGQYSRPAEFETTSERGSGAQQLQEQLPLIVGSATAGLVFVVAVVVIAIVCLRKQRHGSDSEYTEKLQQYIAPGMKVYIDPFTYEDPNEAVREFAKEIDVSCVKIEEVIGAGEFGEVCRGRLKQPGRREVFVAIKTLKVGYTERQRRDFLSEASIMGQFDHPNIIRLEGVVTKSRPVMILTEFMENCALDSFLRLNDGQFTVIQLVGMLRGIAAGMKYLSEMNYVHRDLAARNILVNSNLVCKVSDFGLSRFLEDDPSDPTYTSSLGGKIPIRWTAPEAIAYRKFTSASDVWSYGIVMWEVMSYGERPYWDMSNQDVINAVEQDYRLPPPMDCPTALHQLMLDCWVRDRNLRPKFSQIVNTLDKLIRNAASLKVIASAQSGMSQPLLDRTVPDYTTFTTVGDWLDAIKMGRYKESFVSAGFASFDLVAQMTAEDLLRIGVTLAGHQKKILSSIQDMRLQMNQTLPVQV

[5] = target: T3, Ephrin type-B receptor 3 (Homo sapiens); details: at 10 µM
[6] = target: T4, Ephrin type-B receptor 4 (Homo sapiens) (UniProt P54760); details: at 1 µM
T4 sequence (whole entry): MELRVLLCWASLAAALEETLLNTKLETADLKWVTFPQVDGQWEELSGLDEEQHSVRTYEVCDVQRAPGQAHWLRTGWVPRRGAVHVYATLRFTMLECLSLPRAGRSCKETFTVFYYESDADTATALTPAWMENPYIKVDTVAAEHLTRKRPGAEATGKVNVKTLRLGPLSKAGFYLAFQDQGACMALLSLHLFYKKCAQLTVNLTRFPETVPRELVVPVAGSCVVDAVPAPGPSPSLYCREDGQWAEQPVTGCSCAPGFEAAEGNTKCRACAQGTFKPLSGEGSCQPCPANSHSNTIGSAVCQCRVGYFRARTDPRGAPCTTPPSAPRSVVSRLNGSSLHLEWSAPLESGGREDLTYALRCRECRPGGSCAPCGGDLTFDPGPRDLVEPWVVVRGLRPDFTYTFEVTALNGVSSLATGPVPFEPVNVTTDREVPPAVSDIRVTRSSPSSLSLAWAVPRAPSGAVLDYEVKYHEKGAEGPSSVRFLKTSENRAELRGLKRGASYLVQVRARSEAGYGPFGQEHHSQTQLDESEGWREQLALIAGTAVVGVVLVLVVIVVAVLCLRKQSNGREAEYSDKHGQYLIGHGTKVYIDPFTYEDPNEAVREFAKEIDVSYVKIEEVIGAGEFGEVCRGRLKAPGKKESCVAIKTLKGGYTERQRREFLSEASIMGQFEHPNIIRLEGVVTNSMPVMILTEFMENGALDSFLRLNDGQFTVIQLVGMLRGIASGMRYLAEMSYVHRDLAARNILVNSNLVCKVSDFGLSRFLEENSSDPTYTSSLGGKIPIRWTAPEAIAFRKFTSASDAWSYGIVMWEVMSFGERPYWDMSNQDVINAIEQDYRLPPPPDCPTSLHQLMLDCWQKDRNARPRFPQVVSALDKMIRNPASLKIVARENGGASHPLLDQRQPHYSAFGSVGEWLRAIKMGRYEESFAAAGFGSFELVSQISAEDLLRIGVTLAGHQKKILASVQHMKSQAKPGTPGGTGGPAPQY

[7] = target: T4, Ephrin type-B receptor 4 (Homo sapiens); details: at 10 µM
[8] = target: Receptor tyrosine-protein kinase erbB-4 (Homo sapiens) (UniProt Q15303); details: at 1 µM
[9] = target: Receptor tyrosine-protein kinase erbB-4 (Homo sapiens) (UniProt Q15303); details: at 10 µM
[10] = target: Focal adhesion kinase 1 (Homo sapiens) (UniProt Q05397); details: at 1 µM
Chain of Focal adhesion kinase 1 (Homo sapiens) (Q05397 2-1052 limits assumed): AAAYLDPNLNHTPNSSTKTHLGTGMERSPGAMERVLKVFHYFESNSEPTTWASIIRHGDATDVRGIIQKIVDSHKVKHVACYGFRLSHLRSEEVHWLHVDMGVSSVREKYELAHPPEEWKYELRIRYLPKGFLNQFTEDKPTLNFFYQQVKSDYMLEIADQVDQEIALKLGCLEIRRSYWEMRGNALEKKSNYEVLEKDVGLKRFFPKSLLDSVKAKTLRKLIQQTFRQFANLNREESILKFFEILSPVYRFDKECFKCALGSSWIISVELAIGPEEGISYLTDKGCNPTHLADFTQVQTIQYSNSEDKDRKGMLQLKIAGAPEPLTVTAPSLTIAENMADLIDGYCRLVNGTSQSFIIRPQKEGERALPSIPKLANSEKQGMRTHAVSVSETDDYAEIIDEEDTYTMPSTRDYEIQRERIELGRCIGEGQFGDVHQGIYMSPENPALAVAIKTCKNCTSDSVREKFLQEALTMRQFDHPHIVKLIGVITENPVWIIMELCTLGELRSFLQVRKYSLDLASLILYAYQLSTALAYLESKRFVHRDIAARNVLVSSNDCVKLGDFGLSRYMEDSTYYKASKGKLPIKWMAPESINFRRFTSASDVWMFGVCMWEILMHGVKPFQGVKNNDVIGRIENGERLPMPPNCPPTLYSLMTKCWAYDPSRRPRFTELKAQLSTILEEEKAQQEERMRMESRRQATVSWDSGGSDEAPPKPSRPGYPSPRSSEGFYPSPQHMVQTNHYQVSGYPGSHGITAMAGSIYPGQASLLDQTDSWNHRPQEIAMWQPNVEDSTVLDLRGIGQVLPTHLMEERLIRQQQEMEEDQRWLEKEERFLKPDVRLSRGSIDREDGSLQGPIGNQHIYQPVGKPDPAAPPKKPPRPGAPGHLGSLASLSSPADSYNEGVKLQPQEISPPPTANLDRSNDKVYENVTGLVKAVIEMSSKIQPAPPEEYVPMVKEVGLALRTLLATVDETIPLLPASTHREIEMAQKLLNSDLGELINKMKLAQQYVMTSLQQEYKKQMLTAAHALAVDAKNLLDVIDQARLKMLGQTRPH

Chain of Receptor tyrosine-protein kinase erbB-4 (Homo sapiens) (Q15303 whole entry): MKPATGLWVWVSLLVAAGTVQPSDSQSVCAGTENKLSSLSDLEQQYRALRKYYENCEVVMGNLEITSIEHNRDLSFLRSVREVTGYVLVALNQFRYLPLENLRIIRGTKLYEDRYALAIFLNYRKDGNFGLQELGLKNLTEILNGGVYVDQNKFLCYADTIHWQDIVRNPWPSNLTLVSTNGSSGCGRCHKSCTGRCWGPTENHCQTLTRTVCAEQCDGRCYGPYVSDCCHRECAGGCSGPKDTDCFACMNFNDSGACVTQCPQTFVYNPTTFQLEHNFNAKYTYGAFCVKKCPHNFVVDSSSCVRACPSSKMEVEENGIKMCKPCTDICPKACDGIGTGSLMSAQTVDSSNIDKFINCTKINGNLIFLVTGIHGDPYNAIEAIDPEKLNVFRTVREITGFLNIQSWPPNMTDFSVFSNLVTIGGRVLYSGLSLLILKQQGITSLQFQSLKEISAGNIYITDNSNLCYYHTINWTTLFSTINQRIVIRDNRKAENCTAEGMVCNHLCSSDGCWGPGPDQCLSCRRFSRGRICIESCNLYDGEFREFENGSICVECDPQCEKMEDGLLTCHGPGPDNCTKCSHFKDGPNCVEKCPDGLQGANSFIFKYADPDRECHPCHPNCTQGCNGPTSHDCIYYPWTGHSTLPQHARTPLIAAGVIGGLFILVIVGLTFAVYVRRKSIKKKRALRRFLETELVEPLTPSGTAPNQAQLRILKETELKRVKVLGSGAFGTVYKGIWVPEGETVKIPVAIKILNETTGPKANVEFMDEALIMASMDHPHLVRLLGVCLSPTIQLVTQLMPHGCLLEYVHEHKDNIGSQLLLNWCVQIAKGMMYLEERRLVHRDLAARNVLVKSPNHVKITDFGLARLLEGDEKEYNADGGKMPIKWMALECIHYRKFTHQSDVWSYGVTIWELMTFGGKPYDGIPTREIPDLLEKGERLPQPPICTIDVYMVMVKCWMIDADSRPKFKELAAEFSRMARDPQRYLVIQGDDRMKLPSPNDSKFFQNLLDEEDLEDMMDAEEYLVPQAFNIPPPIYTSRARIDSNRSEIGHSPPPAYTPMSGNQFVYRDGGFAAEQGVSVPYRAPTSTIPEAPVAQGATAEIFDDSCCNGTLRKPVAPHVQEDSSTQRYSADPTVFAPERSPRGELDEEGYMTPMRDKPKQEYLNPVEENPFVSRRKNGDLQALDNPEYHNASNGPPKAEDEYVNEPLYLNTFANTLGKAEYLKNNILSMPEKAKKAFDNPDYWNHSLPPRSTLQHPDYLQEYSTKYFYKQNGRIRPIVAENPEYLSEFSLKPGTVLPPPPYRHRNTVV

Structure (SMILES): O=[N+]([O-])/C=C/c1ccc2c(c1)OCO2
- residual activity [1]: 116%
- residual activity [2]: 116%
- residual activity [3]: 124%
- residual activity [4]: 117% (inactive)
- residual activity [5]: 111%
- residual activity [6]: 114%
- residual activity [7]: 127%
- residual activity [8]: 86%
- residual activity [9]: 101%
- residual activity [10]: 141%
